The record followed here is PubChem BioAssay (Tox21).

The nature of experiment [1]: qHTS assay to identify aromatase inhibitors - cell viability counter screen (AID 743084).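 Note: cells stimulated with testosterone during compound exposure; nearly all actives have a fitted effect of over 55% in size.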 Note: potency is the fitted concentration of half-maximal effect. A general note: qHTS replaces the single test concentration by a dilution series.
The target in experiment [2] is Aryl hydrocarbon receptor (Homo sapiens) (UniProt P35869). The experiment in a line: qHTS assay to identify small molecule that activate the aryl hydrocarbon receptor (AhR) signaling pathway (AID 743085).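 For activation: HG2L7.5c1 human HepG2 liver cells with stably integrated DRE-driven firefly reporter; series mostly up to about 70 µM.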 Note: nearly all actives have a fitted effect of over 15% in size. Note: potency is the fitted concentration of half-maximal effect. In short, it runs like this: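 Compounds were tested in HepG2 hepatocellular carcinoma cells harbouring a stably integrated luciferase gene under control of 20 DREs. Increased reporter signal after 24 h treatment at 37C was taken as AhR activation.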
Sequence of Aryl hydrocarbon receptor (Homo sapiens) (P35869 whole entry, looked up): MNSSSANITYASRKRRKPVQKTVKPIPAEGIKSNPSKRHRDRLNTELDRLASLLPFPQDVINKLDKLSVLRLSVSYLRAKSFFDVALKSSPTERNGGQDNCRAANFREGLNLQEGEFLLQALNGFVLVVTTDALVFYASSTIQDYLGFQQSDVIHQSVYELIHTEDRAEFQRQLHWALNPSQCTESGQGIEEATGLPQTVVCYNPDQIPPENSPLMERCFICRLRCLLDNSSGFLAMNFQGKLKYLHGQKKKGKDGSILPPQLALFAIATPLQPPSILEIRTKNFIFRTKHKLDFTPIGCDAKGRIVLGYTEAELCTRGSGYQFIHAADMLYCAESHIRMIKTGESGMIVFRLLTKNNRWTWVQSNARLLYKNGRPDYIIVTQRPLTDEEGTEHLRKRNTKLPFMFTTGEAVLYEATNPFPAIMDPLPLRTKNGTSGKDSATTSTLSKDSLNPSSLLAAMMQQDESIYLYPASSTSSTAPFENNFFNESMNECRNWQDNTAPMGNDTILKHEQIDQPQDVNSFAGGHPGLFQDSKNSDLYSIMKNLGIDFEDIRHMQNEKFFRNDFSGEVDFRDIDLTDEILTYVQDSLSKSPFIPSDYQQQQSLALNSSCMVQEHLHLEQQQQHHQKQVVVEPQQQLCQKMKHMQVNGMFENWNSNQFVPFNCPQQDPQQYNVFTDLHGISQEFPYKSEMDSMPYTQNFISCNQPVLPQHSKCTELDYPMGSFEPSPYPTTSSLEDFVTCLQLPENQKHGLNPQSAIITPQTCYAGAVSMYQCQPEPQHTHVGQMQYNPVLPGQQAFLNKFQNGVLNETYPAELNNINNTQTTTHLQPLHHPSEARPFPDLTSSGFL

A short description of experiment [3]: qHTS assay to identify small molecule antagonists of the peroxisome proliferator-activated receptor gamma (PPARg) signaling pathway - cell viability counter screen (AID 743194). Note: nearly all actives have a fitted effect of over 55% in size. Note: potency is the fitted concentration of half-maximal effect. In short, it runs like this: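 Cytotoxicity counter screen in PPARg-bla HEK293H cells, same wells as reporter assay. Compounds plus 50 nM rosiglitazone (final) for 17 h at 37 C, then viability read by CellTiter-Glo luminescence.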

The nature of experiment [4]: qHTS assay for small molecule agonists of the antioxidant response element (ARE) signaling pathway (AID 743202; active = well fitted activation curve with a large enough effect in the signal ratio in the repeat runs, not every such curve was filed as active; the % refers to the signal ratio; note: potency is the fitted concentration of half-maximal effect). In short, it runs like this:
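Agonist mode reporter screen: HepG2 cells with ARE-controlled beta-lactamase are incubated with test compounds for 16 h at 37 C, and beta-lactamase activity is measured as fluorescence of cleaved B/G FRET substrate.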

Experiment [5] is described as follows: qHTS assay for small molecule agonists of the antioxidant response element (ARE) signaling pathway - cell viability counter screen (AID 743203; calls by dose curve; note: nearly all actives have a fitted effect of over 55% in size; note: potency is the fitted concentration of half-maximal effect). In short, it runs like this:
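CellSensor ARE-bla HepG2 cells, 2,000 per well, rested 5 hrs at 37C/5% CO2, then exposed to compound in DMSO for 16 hrs; viability read as CellTiter-Glo luminescence after 30 min at room temperature, in the reporter wells.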

Experiment [6] can be described thus: qHTS assay for small molecule activators of the heat shock response signaling pathway - cell viability counter screen (AID 743209). Note: nearly all actives have a fitted effect of over 50% in size. Note: potency is the fitted concentration of half-maximal effect. An outline of the steps: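 CellSensor HSE-bla HeLa cells, plated overnight at 37 C/5% CO2, were exposed to compounds in DMSO for 5 h at 37 C. Viability was then read in the same wells by CellTiter-Glo luminescence after 30 min at room temperature.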

The nature of experiment [7]: qHTS assay to identify small molecule that activate the aryl hydrocarbon receptor (AhR) signaling pathway - cell viability counter screen (AID 743086). Note: nearly all actives have a fitted effect of over 45% in size. Note: potency is the fitted concentration of half-maximal effect. In short, it runs like this:
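HepG2-AhR-luc (HG2L7.5c1) cells, 4000/well, treated 24 h at 37 C with compound; viability measured as CellTiter-Fluor fluorescence after 30 min in the same wells as the luciferase read.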

Experiment [8] addresses Peroxisome proliferator-activated receptor gamma (Homo sapiens) (UniProt P37231). In words: qHTS assay to identify small molecule agonists of the peroxisome proliferator-activated receptor gamma (PPARg) signaling pathway (AID 743094; active = well fitted activation curve with a large enough effect in the signal ratio in the repeat runs, not every such curve was filed as active; the % refers to the signal ratio). In short, it runs like this:
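GeneBLAzer PPARg UAS-bla HEK293H cells carrying a stably integrated beta-lactamase reporter were pre-incubated 5 h at 37C, then exposed to compounds in DMSO for 17 h at 37C; LiveBLAzer B/G FRET substrate was added for 1 h at room temperature and fluorescence read.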

Experiment [9] shares this target. The experiment in a line: qHTS assay to identify small molecule antagonists of the peroxisome proliferator-activated receptor gamma (PPARg) signaling pathway (AID 743191; calls by dose curve; note: series mostly up to about 63 µM; nearly all actives have a fitted effect of over 30% in size). In short, it runs like this: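 GeneBLAzer PPARg UAS-bla HEK293H cells, 5 h post-plating, exposed to compounds 17 h at 37C. LiveBLAzer B/G FRET substrate added for 1 h at room temperature; beta-lactamase reporter read by fluorescence intensity.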

A short description of experiment [10]: qHTS assay for small molecule activators of the heat shock response signaling pathway (AID 743210; active = well fitted activation curve with a large enough effect in the signal ratio in the repeat runs, with a control signal flat, not every such curve was filed as active; the % refers to the signal ratio;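 note: HeLa cells with beta-lactamase reporter driven by heat shock elements; series mostly up to about 63 µM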). An outline of the steps:
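Quantitative high-throughput format using an engineered HeLa line in which heat shock response elements drive beta-lactamase; after 5 h with compound, cells received a B/G FRET substrate and fluorescence was read.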

“And” between values parts separate entries of the source, which are not always exact repeats. Equal entries are not always repeated. Records with an inconclusive call do not appear. The source made the active and inactive calls. Unless noted, calls come from the whole dose curve; as a rule, active = well fitted curve in the direction sought with a large enough effect in the repeat runs; inconclusive = weak or mixed curves; inactive = no such curve, though single readings can be large; an effect the other way counts as inactive or inconclusive.

Sequence of Peroxisome proliferator-activated receptor gamma (Homo sapiens) (P37231 whole entry, looked up): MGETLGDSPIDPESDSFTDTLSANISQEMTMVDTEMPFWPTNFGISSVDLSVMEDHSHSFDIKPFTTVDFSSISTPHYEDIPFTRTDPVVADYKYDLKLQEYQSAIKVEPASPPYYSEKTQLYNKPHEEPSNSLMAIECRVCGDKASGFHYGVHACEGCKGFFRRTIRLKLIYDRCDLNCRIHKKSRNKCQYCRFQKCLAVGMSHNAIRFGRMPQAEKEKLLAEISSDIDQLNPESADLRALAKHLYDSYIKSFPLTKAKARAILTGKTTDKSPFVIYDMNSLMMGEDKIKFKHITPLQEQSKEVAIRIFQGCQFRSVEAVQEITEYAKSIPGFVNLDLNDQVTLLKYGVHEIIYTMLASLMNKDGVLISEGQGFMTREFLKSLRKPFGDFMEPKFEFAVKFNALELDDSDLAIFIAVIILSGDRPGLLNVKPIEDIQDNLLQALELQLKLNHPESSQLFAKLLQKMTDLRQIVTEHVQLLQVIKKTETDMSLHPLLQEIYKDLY

On to `CC(=O)OC(OC(C)=O)c1ccc([N+](=O)[O-])o1`, for which the Potency in experiment [1] was 13.9 µM (active); in experiment [3] it was 49.8 µM (active); in experiment [4], 15.6 µM (active); in [5] it was 62.2 µM (active); in [6], 19.8 µM (active). The Potency entry in experiment [2] was “inactive”.

For the compound `O=C(O)CCn1c2c(c3ccccc31)C[C@H](NS(=O)(=O)c1ccc(F)cc1)CC2`, the Potency result in experiment [1], in experiment [2], in experiment [7], in experiment [3] and in experiment [6] was “inactive” throughout.

As to `CCCCOC(=O)C(C)CC` (stereo unspecified), the Potency entry in experiment [1], in experiment [2], in experiment [3], in [4] and in experiment [5] was “inactive” each time.

For `C=CC(=O)OCC(O)COc1ccccc1` (stereo unspecified), the Potency in [1] was 61.1 µM (active); in [6], 4.9 µM (active). In addition, the Potency result in [2] and in experiment [7] was “inactive” each time.

In the case of `CC1(C)C(=O)N(Br)C(=O)N1Br`, the Potency entry in experiment [1], in [2], in experiment [8], in experiment [9], in [3] and in [4] was “inactive” in each case. In addition, the Potency entry in [5], in experiment [6] and in experiment [10] was “inactive” each time.

As to `CCN(CC)CCNc1ccc(CO)c2sc3ccccc3c(=O)c12`, the Potency result in experiment [1], in [6] and in experiment [10] was “inactive” in each case. The figures for the Potency in experiment [2], in experiment [7] and in experiment [5] were 0.531 µM (active), 6.68 µM (active) and 6.68 µM (active), respectively.

`CCOC(=O)N1CCC(=C2c3ccc(Cl)cc3CCc3cccnc32)CC1`: the Potency result in experiment [1] and in [6] was “inactive” each time. Besides, the Potency in experiment [3] is 49 µM (active) and 26.6 µM (active); in experiment [5], 30.6 µM (active).

Take `Cc1cc(Nc2ccc(O)cc2)ccc1N`: the Potency in [1] was 24.2 µM (active); in [3], 12.2 µM (active). Moreover, the Potency entry in experiment [8] and in experiment [6] was “inactive” each time.

Regarding `CCCCCCC(C)Nc1ccc(Nc2ccccc2)cc1` (stereo unspecified), the Potency result in experiment [1], in [7], in experiment [8] and in experiment [5] was “inactive” throughout. Moreover, the Potency in experiment [6] is 49 µM (active).

For the compound `ClC/C=C\CCl`, the Potency entry in [1], in experiment [7], in experiment [8], in experiment [9], in [3] and in experiment [5] was “inactive” each time. Further, the Potency result in experiment [6] and in experiment [10] was “inactive” in each case.

Turning to `CC(NCCC(c1ccccc1)c1ccccc1)c1ccccc1` (stereo unspecified), the Potency result in experiment [2] and in [8] was “inactive” in each case. For the same compound, the Potency in [7] was 26.6 µM (active); in [5], 33.5 µM (active).

Regarding `CCCOc1sc(C(=O)N2CCC(c3cc(CN)ccc3F)CC2)c(C)c1Br`, the Potency is 44.5 µM (active) in experiment [1]; 56 µM (active) in experiment [7]; 17.9 µM (active) in experiment [3]; 17.7 µM (active) in experiment [5]; 40 µM (active) in experiment [6].

As to `CCCCOc1ccc(C(=O)CCN2CCCCC2)cc1`, the Potency result in [1], in experiment [7], in experiment [8], in experiment [9], in [3] and in experiment [6] was “inactive” throughout. Moreover, the Potency in experiment [5] was 26.6 µM (active).

With `COc1cccc(CCc2ccccc2OCC(CN(C)C)OC(=O)CCC(=O)O)c1` (stereo unspecified), the Potency result in experiment [1], in [5], in experiment [6] and in [10] was “inactive” in each case.
